The whole screen tested about 1,100 compounds, of which about 860 (78%) were called active. Inconclusive results (about 19%) are left out. Calls follow the shape of the dose curve; as a rule, active = well fitted activation curve with a large enough effect; inconclusive = small, poorly fitted or top-dose-only effect; inactive = flat fitted curve, though single readings scatter. The set was probably picked from earlier hits. The list shows a part of the results.
Assay: qHTS of Nrf2 Activators: Hit Validation in Primary Assay; also: nearly all actives have a fitted effect of over 70% in size
Conditions: Nrf2/ARE reporter cell assay; Potency: activation; series mostly up to 46.1 µM
Procedure, shortened: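 Luminescence from Steady-Glo lysis reagent, read after 30 min, reported ARE-luciferase activity in AREc32_fluc stable cells. Compounds were tested at several concentrations, incubated 24 h at 37 °C with 5% CO2 following overnight seeding.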
Potency is read from the fitted curve at half-maximal effect.

**Q.** Which Potency does the source give for `O=C(Nc1ccccc1O)c1cccc(NC(=O)c2ccco2)c1` here?
**A.** Its Potency is 4.11 µM (active).

**Q.** With `COc1ccc2oc3ccccc3c(=O)c2c1` as the compound, how does the Potency read?
**A.** The Potency was 23.1 µM (active).

**Q.** Which Potency does the source give for `Cc1nc(/N=C(\N)NC(=O)c2ccccc2)nc2ccccc12` here?
**A.** The Potency was 2.31 µM (active).

**Q.** With `COc1ccc(Cl)cc1NC(=O)c1cc(-c2ccco2)on1` as the compound, how does the Potency read?
**A.** The Potency was 2.59 µM (active).

**Q.** For `C[n+]1c2n(c3ccccc31)N=C(c1ccccc1)CS2`, which Potency is on record?
**A.** Its Potency is 2.91 µM (active).

**Q.** For `CC(OC(=O)/C=C/c1ccc2ccccc2n1)C(=O)Nc1ccc(S(N)(=O)=O)cc1` (centres undefined), which Potency is on record?
**A.** The Potency was 20.6 µM (active).

**Q.** With `N#Cc1cccn1-c1nccc(-c2cccs2)n1` as the compound, how does the Potency read?
**A.** Its Potency is 4.61 µM (active).

**Q.** Which Potency does the source give for `O=C(CN1C(=O)S/C(=C\c2ccccc2Cl)C1=O)NC1C=CS(=O)(=O)C1` (centres undefined) here?
**A.** The Potency was 18.4 µM (active).

**Q.** Which Potency does the source give for `Cc1[nH]c2ccccc2c1N=Nc1ccccc1C(=O)O` here?
**A.** The Potency was 2.59 µM (active).

**Q.** With `O=C1C(=Cc2cccc(F)c2)Cc2ccccc21` as the compound, how does the Potency read?
**A.** Its Potency is 13 µM (active).

**Q.** For `Cc1noc(C)c1COc1ccccc1C(=O)NNC(=O)c1ccccc1F`, which Potency is on record?
**A.** Its Potency is 3.66 µM (active).

**Q.** For `Cc1cc(N/N=C/c2c(O)ccc3ccccc23)nc(-c2ccccc2O)n1`, which Potency is on record?
**A.** The Potency was “inactive”.

**Q.** With `O=C(Nc1ccc(Cl)cn1)c1cnn2cccnc12` as the compound, how does the Potency read?
**A.** The Potency was 5.17 µM (active).

**Q.** Which Potency does the source give for `CC(=O)c1ccccc1NC(=O)COC(=O)/C=C/c1ccc(C)o1` here?
**A.** Its Potency is 3.66 µM (active).

**Q.** Which Potency does the source give for `Cc1ccc(C(=O)N/N=C/c2ccc(-c3ccc(Br)cc3[N+](=O)[O-])o2)o1` here?
**A.** The Potency was 5.8 µM (active).

**Q.** With `O=C(N/N=C\C=C\c1ccco1)c1cc(-c2ccc3ccccc3c2)n[nH]1` as the compound, how does the Potency read?
**A.** The Potency was 8.2 µM (active).

**Q.** Which Potency does the source give for `O=C(COCc1cc(-c2cccs2)on1)Nc1cc(Cl)ccc1O` here?
**A.** The Potency was 2.31 µM (active).

**Q.** For `N#Cc1c(-c2ccco2)cc(-c2ccccc2)[nH]c1=O`, which Potency is on record?
**A.** The Potency was 1.64 µM (active).

**Q.** For `CCn1c(SCC(=O)N/N=C/C=C\c2ccco2)nc2ccccc21`, which Potency is on record?
**A.** The Potency was 1.84 µM (active).

**Q.** For `O=C(/C=C/c1ccco1)Nc1cccc(S(=O)(=O)N2CCOCC2)c1`, which Potency is on record?
**A.** The Potency was 8.2 µM (active).

**Q.** For `CCn1c(/C=C/c2ccccc2)nc2ccccc2c1=O`, which Potency is on record?
**A.** Its Potency is 4.11 µM (active).

**Q.** With `Cc1ccc(N=C2NC(=O)/C(=C/C=C/c3ccco3)S2)cc1` as the compound, how does the Potency read?
**A.** The Potency was 2.06 µM (active).

**Q.** With `O=C(N/N=C\c1ccco1)Nc1cccc(Cl)c1` as the compound, how does the Potency read?
**A.** The Potency was 2.31 µM (active).

**Q.** For `O=C1/C(=C\c2ccco2)NC(=S)N1c1ccccc1`, which Potency is on record?
**A.** Its Potency is 3.66 µM (active).

**Q.** For `Cc1cccc2c(=O)n(C(=O)c3ccccc3)c(N)nc12`, which Potency is on record?
**A.** Its Potency is 1.03 µM (active).

**Q.** For `Cc1cc(C)c(-n2c(SCCS(=O)(=O)c3ccc(F)cc3)n[nH]c2=O)c(C)c1`, which Potency is on record?
**A.** The Potency was 20.6 µM (active).

**Q.** With `CCOc1ccccc1NC(=S)NC(=O)c1ccco1` as the compound, how does the Potency read?
**A.** Its Potency is 10.3 µM (active).

**Q.** Which Potency does the source give for `Cc1csc2c(=O)sc(NC(=O)c3ccc(F)cc3Cl)nc12` here?
**A.** Its Potency is 2.59 µM (active).

**Q.** With `O=C1S/C(=C\C=C\c2ccco2)C(=O)N1c1ccccc1` as the compound, how does the Potency read?
**A.** The Potency was 5.8 µM (active).

— PubChem BioAssay AID651593 (National Center for Advancing Translational Sciences (NCATS), 2012)
